Calls of active or inactive are those of the source.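 Rule for the calls: active = inhibition reaching about 16% in any single replicate (limit read from the data); inactive = the rest.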
Each compound was assayed against Hexokinase HKDC1 (Homo sapiens) (UniProt Q2TB90) (assay: compounds lowering human HKDC1 activity – biochemical, single concentration, confirmation (AID 504710)). Settings: recombinant HKDC1, G6PDH/diaphorase/resazurin fluorescence; at 20 µM; hits give high values.
Sequence of Hexokinase HKDC1 (Homo sapiens) (Q2TB90 whole entry, looked up): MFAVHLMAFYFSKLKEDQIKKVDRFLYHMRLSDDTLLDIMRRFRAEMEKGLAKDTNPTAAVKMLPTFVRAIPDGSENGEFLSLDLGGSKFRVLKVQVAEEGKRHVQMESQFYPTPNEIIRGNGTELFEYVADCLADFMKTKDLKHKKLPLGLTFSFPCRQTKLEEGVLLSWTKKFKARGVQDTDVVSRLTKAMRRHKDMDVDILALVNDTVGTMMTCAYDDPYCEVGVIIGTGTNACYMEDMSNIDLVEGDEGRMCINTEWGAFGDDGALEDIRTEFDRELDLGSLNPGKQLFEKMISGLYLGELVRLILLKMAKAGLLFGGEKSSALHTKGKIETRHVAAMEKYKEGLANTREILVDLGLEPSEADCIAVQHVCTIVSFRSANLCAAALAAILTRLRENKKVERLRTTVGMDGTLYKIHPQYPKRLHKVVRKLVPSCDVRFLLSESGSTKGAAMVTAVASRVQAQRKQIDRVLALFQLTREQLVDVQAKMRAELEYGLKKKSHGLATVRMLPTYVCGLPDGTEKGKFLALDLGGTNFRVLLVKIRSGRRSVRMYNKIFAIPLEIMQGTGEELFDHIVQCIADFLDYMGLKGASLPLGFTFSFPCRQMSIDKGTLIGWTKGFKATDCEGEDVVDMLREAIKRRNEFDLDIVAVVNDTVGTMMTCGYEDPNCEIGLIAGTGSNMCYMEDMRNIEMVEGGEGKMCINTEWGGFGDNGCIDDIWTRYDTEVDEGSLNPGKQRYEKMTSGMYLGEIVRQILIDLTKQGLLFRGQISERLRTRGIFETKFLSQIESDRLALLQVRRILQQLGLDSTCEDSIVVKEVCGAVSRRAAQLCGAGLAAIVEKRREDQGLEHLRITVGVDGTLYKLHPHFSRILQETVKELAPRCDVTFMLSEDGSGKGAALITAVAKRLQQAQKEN

inhibition, inactive:
COCc1cc(C2C(C(=O)c3ccco3)=C(O)C(=O)N2CCOCCO)ccc1O (configuration not stated) -40.1%
CC(=NNC(=S)Nc1cccc(C)c1)c1ccccn1 -60.1%
C[N+](C)(CCCCCC[N+](C)(C)CCCN1C(=O)c2cccc3cccc(c23)C1=O)CCCN1C(=O)c2cccc3cccc(c23)C1=O -82%
CC(C)(C)c1nnc(N/N=C/c2cc(Br)ccc2O)n(N)c1=O -48.8%
C=CCn1nc([N+](=O)[O-])nc1Sc1cccc2cccnc12 -52.4%
O=S(=O)(NC1c2cccc3cccc(c23)C1N1CCNCC1)c1ccccc1 (configuration not stated) -94.7%
Fc1ccccc1N=C1NN=C(c2ccccc2)CS1 -53.4%
Cc1nonc1C(=O)N/N=C/c1ccc(O)cc1O -33.6%
CCOC(=O)c1c(C)[nH]c(C2=NNC(=Nc3ccccc3OC)SC2)c1C -86.4%
CSc1nc(N)nc2c1ncn2CC(=O)N[C@H](C)c1cccc2ccccc12 -73.5%
COc1ccc(-c2nc3c(c(=O)n(C)c(=O)n3C)n2CC2CC(c3ccccc3)=NO2)cc1OC (configuration not stated) -32.8%
Cc1ccc(N=Nc2ccc(O)c3ncccc23)cc1C -40.4%
CC1(C)C(=O)Nc2ccccc2N1C(=O)COC(=O)c1cc(Cl)cc(Cl)c1 -50.1%

inhibition, active:
CC(=O)n1cc(N(C(=O)CCl)c2ccc([N+](=O)[O-])cc2)c2ccccc21 40.9%
CCOC(=O)c1ccc(NC2=CC(=O)C(=O)c3ccccc32)cc1 27.6%
CN(C)Cc1cc(O)c(CN(C)C)cc1O 70.3%
Cc1cc(C)c(S(=O)(=O)/N=C2\C=C(Nc3ccc(C(=O)O)cc3)C(=O)c3ccccc32)c(C)c1 39.5%
CCN(CC)Cc1cc(O)c(CN(CC)CC)cc1O 41.2%
Cc1ccc(-n2c3nc(=O)[nH]c(=O)c-3cc3cc([N+](=O)[O-])ccc32)cc1 56.2%
COC1=CC(=O)C(OC)=C(OC)C1=O 71.9%
O=C(O)c1ccc(S(=O)(=O)/N=C2\C=C(Nc3ccccc3F)C(=O)c3ccccc32)cc1 75.7%
COc1ccc(S(=O)(=O)Nc2ccc(O)c3ccccc23)cc1 51.2%
O=C(/C=C/c1cccs1)Nc1scc(-c2ccccc2)c1C(=O)O 58.2%
O=C1C=C(NCc2ccccc2)c2ccccc2C1=O 56%
Cc1cccc2c(N=NC(=O)c3ccc(NS(=O)(=O)c4cccs4)cc3)c(O)[nH]c12 63.2%
O=C1C(Cl)=C(N2CCC(C(=O)O)CC2)C(=O)c2ccccc21 57.2%
Cc1oc2c(c1C(=O)c1ccc(Cl)cc1)C(=O)C(=O)c1ccccc1-2 46.1%
COc1cc(/C=C2/C(=O)NN(c3ccc(Cl)c(Cl)c3)C2=O)cc([N+](=O)[O-])c1O 33.1%
Cc1ccc(C)c(-n2c3nc(=O)[nH]c(=O)c-3cc3cc([N+](=O)[O-])ccc32)c1 39.2%
CCCc1nc2oc3c(NCC4CCCO4)ncnc3c2c2c1COC(C)(C)C2 (configuration not stated) 28.9%
COc1cc(/C=C(\C#N)c2nc3ccc(C)cc3[nH]2)cc([N+](=O)[O-])c1O 42.2%
CCCCC[C@H](O)/C=C/[C@@H]1[C@@H](C/C=C\CCCC(=O)OC)[C@@H](O)C[C@H]1O 61%
COC(=O)c1ccc(NC(=O)CSc2n[nH]c(-c3ccncc3)n2)cc1 43%
CCCCC(CC)CN=C(N)NC(N)=NCCCCCCN=C(N)NC(N)=NCC(CC)CCCC (configuration not stated) 45.9%
CCCc1nc2oc3c(OC)ncnc3c2c2c1COC(C)(C)C2 42.4%
CC(=O)NC1C(=O)N(CCN2CCOCC2)c2ccc(C)cc21 (configuration not stated) 69.7%
O=c1c2ccccc2nc(/C=C/c2cccnc2)n1Cc1ccccc1 60.7%
